The campaign covered roughly 39,000 compounds. About 3,300 (8.5%) were called active. Many of the other results were omitted from the sample, so actives are more common in it than they were.
What follows are compounds tested on HepG2 (assay: cytotoxicity call (relative viability < 0.9)). Settings: 10 µM.

| Structure (SMILES) | cytotoxicity call |
| --- | --- |
| COc1ccc(cc1)CN1C[C@]2(CCN(CC2)C(=O)Nc2cccc(c2)F)c2c([nH]c3cc(ccc23)OC)[C@@H]1CO | inactive |
| COc1ccc(S(=O)(=O)N(C)C[C@H]2OCc3cnnn3CCCC(=O)N([C@H](C)CO)C[C@H]2C)cc1 | inactive |
| Cn1nnc(NCc2ccccc2)n1 | inactive |
| COc1ccc(S(=O)(=O)Nc2ccc3c(c2)C(=O)N([C@H](C)CO)C[C@@H](C)[C@@H](CN(C)Cc2ccc(Cl)c(Cl)c2)O3)cc1 | inactive |
| C[C@@H]1CN([C@H](C)CO)S(=O)(=O)c2ccc(C#CC3CC3)cc2O[C@H]1CN(C)Cc1cccc(F)c1 | inactive |
| FC(F)(F)c1ccccc1-c1ncc(-c2ccccc2)o1 | inactive |
| C[C@@H]1CCCCO[C@@H](CN(C)CC2CC2)[C@H](C)CN([C@@H](C)CO)C(=O)c2cc(NC(=O)Nc3ccccc3)ccc2O1 | inactive |
| O=C([C@H]1CCCCN1)N1CCCC1 | inactive |
| C[C@@H]1CN([C@H](C)CO)C(=O)Cc2cc(NS(=O)(=O)c3ccccc3)ccc2O[C@@H]1CN(C)Cc1ccc(Cl)c(Cl)c1 | active |
| C[C@@H]1CCCCO[C@H](CN(C)C(=O)Nc2ccc3c(c2)OCO3)[C@@H](C)CN([C@@H](C)CO)C(=O)c2cc(NS(=O)(=O)c3ccccc3)ccc2O1 | inactive |
| Cl.N=C(NN=Cc1ccc(Cl)cc1)NN=Cc1ccc(Cl)cc1 | inactive |
| COc1ccccc1C#Cc1cnc2c(c1)C(=O)N([C@@H](C)CO)C[C@@H](C)[C@@H](CN(C)C(=O)CC1CC1)O2 | inactive |
| Cn1cnc(CCNC(=O)C[C@H]2CC[C@@H]3[C@H](COC[C@@H](O)CN3C(=O)C3CC3)O2)c1 | inactive |
| C[C@H](CO)N1C[C@H](C)[C@H](CN(C)S(=O)(=O)c2ccc(Cl)cc2)OCCCC[C@H](C)Oc2ccc(NS(=O)(=O)c3ccc(Cl)cc3)cc2C1=O | active |
| COc1ccc(NC(=O)Nc2ccc3c(c2)C(=O)N([C@@H](C)CO)C[C@H](C)[C@H](CN(C)Cc2ccncc2)OCCCC[C@H](C)O3)cc1 | inactive |
| C[C@@H]1CN([C@H](C)CO)C(=O)c2cc(NC(=O)Cc3ccccc3)ccc2O[C@@H](C)CCCCO[C@@H]1CN(C)S(=O)(=O)c1ccc(F)cc1 | inactive |
| COc1ccc(NC(=O)O[C@H]2[C@@H]3OC(=O)[C@@H](Cc4ccc5ccccc5c4)C/C=C/C[C@H](Cc4ccc5ccccc5c4)C(=O)O[C@H]3[C@@H](OC)O[C@@H]2CO)cc1 | active |
| C[C@@H]1CN([C@@H](C)CO)C(=O)c2cc(NC(=O)CCCN(C)C)ccc2O[C@H]1CN(C)Cc1ccncc1 | inactive |
| C[C@H]1CN([C@@H](C)CO)C(=O)Cc2cc(NS(=O)(=O)c3ccc(Cl)cc3)ccc2O[C@H]1CN(C)Cc1ccc(Cl)c(Cl)c1 | active |
| C[C@H]1CN([C@@H](C)CO)C(=O)c2cccc(NC(=O)Nc3ccc(C(F)(F)F)cc3)c2O[C@H]1CN(C)C(=O)Nc1ccc(F)cc1 | active |
| C[C@@H]1CN([C@H](C)CO)C(=O)c2cc(NC(=O)Nc3cccc4ccccc34)ccc2O[C@H]1CN(C)Cc1ccc(Oc2ccccc2)cc1 | active |
| COc1ccc(NC(=O)N2C[C@H](O)COC[C@@H]3O[C@H](CC(=O)NC4Cc5ccccc5C4)CC[C@H]32)cc1 | inactive |

| Structure (SMILES) | cytotoxicity call |
| --- | --- |
| C[C@@H]1CN([C@@H](C)CO)C(=O)c2cc(NC(=O)Nc3ccccc3)ccc2O[C@H]1CN(C)Cc1ccc(C(F)(F)F)cc1 | inactive |
| COc1ccc(-n2c(N)cc(=O)[nH]c2=O)cc1 | inactive |
| C[C@H]1CN([C@@H](C)CO)C(=O)c2cc(NC(=O)CCCN(C)C)ccc2O[C@@H]1CN(C)Cc1ccccc1 | inactive |
| COc1ccc(CN(C)C[C@@H]2OCCCC[C@H](C)Oc3ccc(NS(=O)(=O)c4ccccc4)cc3C(=O)N([C@H](C)CO)C[C@H]2C)cc1 | inactive |
| COc1ccc(cc1)CN1C[C@]2(CCN(CC2)Cc2ccccc2OC)c2c([nH]c3cc(ccc23)OC)[C@@H]1CO | inactive |
| O=C(N/N=C/c1ccc(B(O)O)cc1)c1ccccc1O | inactive |
| C[C@H]1CN([C@@H](C)CO)C(=O)c2cc(NC(=O)Nc3ccc(F)cc3)ccc2O[C@@H]1CN(C)Cc1ccc(-c2ccccc2)cc1 | inactive |
| COc1cc(OC)nc([C@@H](NC(=O)C2CCN(Cc3ccc(Oc4ccccc4)cc3)CC2)c2ccccc2C)n1 | active |
| C[C@@H]1CN([C@@H](C)CO)C(=O)Cc2cc(NC(=O)CCC(F)(F)F)ccc2O[C@H]1CN(C)Cc1ccc(Oc2ccccc2)cc1 | active |
| C[C@H](CO)N1C[C@H](C)[C@H](CN(C)C(=O)Cc2ccccc2)OCCCC[C@H](C)Oc2ccc(NS(=O)(=O)c3ccc(Cl)cc3)cc2C1=O | inactive |
| C[C@H]1CN([C@@H](C)CO)C(=O)Cc2cc(NS(=O)(=O)c3ccccc3)ccc2O[C@H]1CN(C)S(=O)(=O)c1ccc(F)cc1 | inactive |
| C[C@H](CO)N1C[C@H](C)[C@H](CN(C)C(=O)Nc2ccc(C(F)(F)F)cc2)Oc2ccc(NC(=O)Nc3ccc4c(c3)OCO4)cc2CC1=O | inactive |
| C[C@H](CO)N1C[C@H](C)[C@H](CN(C)Cc2ccccc2)Oc2ccc(NC(=O)CCCN(C)C)cc2C1=O | inactive |
| COc1ccccc1S(=O)(=O)N1C[C@@H](O)COC[C@@H]2O[C@H](CC(=O)O)CC[C@H]21 | inactive |
| CO[C@H](C(=O)N(C)C[C@@H]1OCc2ccccc2-c2c(n(C)c3ccccc23)C(=O)N([C@H](C)CO)C[C@H]1C)c1ccccc1 | inactive |
| C[C@@H]1CN([C@H](C)CO)C(=O)Cc2cc(NC(=O)C3CCCCC3)ccc2O[C@@H]1CN(C)Cc1ccc(C(=O)Nc2ccccc2N)cc1 | active |
| N#Cc1cn(C2CCCCC2)c(=O)[nH]c1=O | inactive |
| CC(C)CC#Cc1ccc2c(c1)O[C@@H](CN(C)S(=O)(=O)c1cccc(F)c1)[C@H](C)CN([C@@H](C)CO)S2(=O)=O | inactive |
| C[C@@H]1CCCCO[C@@H](CN(C)CC2CCCCC2)[C@H](C)CN([C@H](C)CO)C(=O)c2cc(NC(=O)c3ccccc3)ccc2O1 | inactive |
| Cc1ccc(S(=O)(=O)N(C)C[C@H]2Oc3cc(C#Cc4ccccc4)ccc3S(=O)(=O)N([C@@H](C)CO)C[C@@H]2C)cc1 | inactive |
| C[C@H]1CN([C@@H](C)CO)S(=O)(=O)c2ccc(-c3ccc(F)cc3)cc2O[C@@H]1CN(C)S(C)(=O)=O | inactive |
| COc1cccc(C#Cc2cnc3c(c2)C(=O)N([C@H](C)CO)C[C@H](C)[C@H](CN(C)C(=O)C2CCOCC2)O3)c1 | inactive |

— the antibiotic and cytotoxicity screens of Wong et al. (2023)
